Data reported in PubChem BioAssay (NCI).
Compounds without any hit were thinned out: in the full panel of roughly 83,000, 20% have a hit.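 Negative percent growth values reflect cell death: -40 means 40% of the cells present at the start died, and -100 means all died.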 A number with no mark means an inactive call. Activity calls are given as the source filed them. How the source made its calls: active means growth percent below 10; inactive means the rest.

system: HL-60(TB) leukemia; experiment: NCI-60 one-dose screen, 48 h (100 = growth as untreated, 0 = no growth, -100 = all killed); conditions: 10 µM unless noted

| SMILES | growth |
| --- | --- |
| COc1ccc(NC(=O)/C=C/c2ccc(NC(=O)N3CCCC3)cc2)cn1 | 102% |
| CCOC(=O)C1=C(C(F)(F)F)NC(=S)NC1CN1C(=O)c2ccccc2C1=O (stereo not given) | 86.7% |
| COc1ccc2c(c1)C(Br)=C(CCO)C2c1ccccc1 (stereo not given) | 1.04% (active) |
| NC(=O)c1ccccc1OCC(=O)Nc1ccc(Cl)c(Cl)c1 | 86.4% |
| O=C(NNC(=O)c1ccc(NC(=O)c2ccccn2)cc1)Nc1ccc([N+](=O)[O-])cc1 | 97.9% |
| COc1ccc2c(c1)OC1=C(C(=O)OC1)C2c1cc(OC)c(OC)c(OC)c1 (stereo not given) | 5.99% (active) |
| C=CCOc1ccc(/C=C2\SC(=S)N(CCc3ccc(O)cc3)C2=O)cc1 | 38.9% |
| CC1(C)C2CCC(O)(C(=O)O)C1C2 (stereo not given) | 107% |
| O=c1nc2sc3nc4ccccc4cc3cc-2s1 | 99% |
| O=C(O)c1ccc(-n2cc(CNc3ccc(C(F)(F)F)cc3)c(-c3ccccc3)n2)cc1 | 89.2% |
| CCCCN1CCCn2c1nc1c2c(=O)n(CCC)c(=O)n1CCC | 109% |
| CC(C)NS(=O)(=O)/N=C1\NC(=O)NC1=C(Cl)Cl | 55.6% |
| Cc1nn2c(-c3nc4cc(Cl)c(Cl)cc4[nH]3)c(-c3ccc(F)cc3)nc2s1 | 106% |
| CN1CCCc2cc(/C=C3\SC(=S)N(C(Cc4ccc(O)cc4)C(=O)O)C3=O)ccc21 (stereo not given) | 99.9% |
| COc1cc(Cn2ccc3c2-c2oncc2CC3)cc(OC)c1 | 16.6% |
| CC/C=C\C[C@@H](O)C/C=C1/C(=O)C=C[C@H]1C/C=C\CCCC(=O)OC | -15.6% (active) |
| COc1ccc(C(=O)C(CN(C)C)c2ccc(OC)cc2)cc1 (stereo not given) | 36% |
| Cn1c(=O)c2c(nc(Br)n2CC(=O)Nc2ccc(F)cc2)n(C)c1=O | 95.3% |
| Nc1ccn(C2CC(N)C(CO)O2)c(=O)n1 (stereo not given) | 84.6% |
| Cc1ccc(/C=C(/C#N)n2nnc3cccc(F)c32)cc1 | -18.2% (active) |

| SMILES | growth |
| --- | --- |
| CC(=O)Nc1nc2c(s1)CCc1c-2cn(S(=O)(=O)c2ccccc2)c1-c1ccccc1 | 71% |
| COc1cc(CNS(=O)(=O)c2ccc(C)cc2)ccc1OCc1cn(-c2ccc(Br)cc2)nn1 | 106% |
| CSc1nc2ccc(C)cc2cc1/C=C1/C=C(c2ccccc2)NC1=O | 87.4% |
| CCCCCCCCCCCCCCCCN=C(CC(=O)O)C(=O)O | 72.6% |
| O=S(=O)(NCCCNc1nccc(-c2c(-c3cccc(F)c3)nc3occn23)n1)c1cccc2ccccc12 | -26.8% (active) |
| CC1CCCC(CC(N)=O)CC1 (stereo not given) | 90.5% |
| CC(C)(C)CC(N)=O | 120% |
| CCCCCCCCCCCCNC(=O)N[C@H](C(=O)N[C@H]1/C=C/CCNC(=O)/C=C/[C@H](C)NC1=O)C(C)C | -25.2% (active) |
| Cc1cc2c(C(C)C)c(O)c(O)c(C=NCCCCC(=O)O)c2c(O)c1-c1c(C)cc2c(C(C)C)c(O)c(O)c(C=NCCCCC(=O)O)c2c1O | 42.6% |
| Cc1ccc(N=CNN=C(N)N)cc1 | 87.9% |
| Cn1cnc(-c2cc3nccc(Oc4ccc(NC(=S)NC(=O)Cc5ccccc5)cc4F)c3s2)c1 | 80% |
| COc1cc(/C=C/c2cc(/C=C/c3ccc(O)c(OC)c3)n(C(=O)Nc3ccccc3Cl)n2)ccc1O | -24.3% (active) |
| O=S(=O)(O)CC(O)CN1CCN(CCO)CC1 (stereo not given) | 96% |
| CN1CCN(Cc2ccc(NC(=O)c3[nH]ncc3Nc3ccnc4ccsc34)cc2)CC1 | -17.8% (active) |
| COc1ccccc1N1CCN(C(=O)c2ccc3nc(NC(=O)c4ccc(NCCc5ccccc5)c([N+](=O)[O-])c4)sc3c2)CC1 | 94.3% |
| CN(CCCNC(=O)CCOCCOCCOCCNC(=O)Cc1ccc2ccc3cccc4ccc1c2c34)CCCNc1cc(-c2ccc3ccccc3c2)nc2ccccc12 | -77.6% (active) |
| COc1ccc(NC(=O)CSc2nc(-c3ccc(OC)c(OC)c3)cc(-c3cc(OC)c(OC)c(OC)c3)n2)cc1 | 115% |
| c1ccc(Nc2nc3c(s2)CCc2c[nH]cc2-3)nc1 | 2.15% (active) |
| CCn1c2ccc(N(C)C)cc2c2cc(N(C)C)ccc21 | 66.1% |
| O=S(=O)(Oc1ccc(-c2ccc3sccc3c2)cc1)c1ccc(F)cc1 | 97.1% |
